Laboratory results: PubChem BioAssay AID720641 (ICCB-Longwood Screening Facility, Harvard Medical School, 2013)
The campaign covered roughly 170,000 compounds. About 900 (0.53%) were called active. The sample holds actives, similar compounds and a random draw of the others, so the mix is not that of the screen.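 The calls were made as follows: active = relative growth at most 50% at the other temperature and 20+ points below 30 °C, or under 10% at both; inactive = the rest, inconclusive results apart.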

Experiment: S. aureus growth inhibition at 42 and 30 °C, primary screen, LtaS inhibitor project, RN4220, two temperatures (AID 720641)
Details: OD600, 20 h, 42 °C, stronger effect = lower value

| SMILES | relative growth | relative growth (measured here: growth at 30 °C) [%] |
| --- | --- | --- |
| CCOC(=O)N1CCC(N2Cc3cccc(C(=O)NC4CCN(Cc5ccccc5)CC4)c3C2=O)CC1 | 92.7% (inactive) | 86.6 |
| O=C(Nc1ccncc1)c1cccc(COc2ccc3ccccc3c2)c1 | 1.11% (active) | 2.67 |
| Cc1ccc(CNCc2cccn2-c2sc(C)c(C)c2C(=O)O)cc1 | 87.6% (inactive) | 76.5 |
| Cc1ccccc1OCC(=O)Nc1cc(Sc2ccccn2)cc(S(=O)(=O)c2ccccc2)c1 | 103% (inactive) | 88.5 |
| O=C(Nc1ccccc1)Nc1ccc(Cl)c(Cl)c1 | 2.14% (active) | 2.42 |
| CCOC(=O)CCSc1ccccn1 | 0.28% (active) | -0.27 |
| Cc1ccc(OC(=O)c2cc3ccccc3o2)cc1 | 0.01% (active) | -0.88 |
| Cc1cccc(OC(=O)Nc2ccccc2)c1 | 102% (inactive) | 91.2 |
| C1=CCC(/C=N/Nc2nc3ccccc3o2)CC1 (stereo not given) | 82% (inactive) | 84.9 |
| CC(C)(C)C(=O)CN1C(=O)c2ccccc2C1=O | 129% (inactive) | 89.2 |
| COc1ccc(OCCN2C(=O)c3ccccc3S2(=O)=O)cc1 | 102% (inactive) | 95 |
| COc1ccc(OCCn2c(S(=O)(=O)Cc3ccccc3)nc3ccccc32)cc1 | 132% (inactive) | 101 |
| CSc1nc(C)cc(=O)[nH]1 | 139% (inactive) | 90.7 |
| CCc1ccc2[nH]c(=O)c(CN(Cc3ccco3)C(=S)NCC(C)C)cc2c1 | 84% (inactive) | 74.7 |
| Cc1ccc(Nc2nc3ccccc3nc2-n2nc(C)cc2C)c(Cl)c1 | 102% (inactive) | 86.6 |
| Cc1cc(SCc2ccc(F)cc2)c(C)cc1Cl | 105% (inactive) | 102 |
| Cc1oc2c(F)c(F)c(F)c(F)c2c1S(=O)(=O)Nc1cccc(C(F)(F)F)c1 | 8.52% (active) | 1.85 |
| O=C(NCC12CC3CC(CC(C3)C1)C2)c1cc(-c2ccccc2O)no1 | 105% (inactive) | 101 |
| COCCn1c(SC)nc2c(c1=O)SCC2 | 96% (inactive) | 94.8 |
| CCOC(=O)N1CCC(N(CCOC)C(=S)Nc2ccccc2F)CC1 | 83.6% (inactive) | 74.7 |
| COc1ccccc1CN=C(C)c1ccccc1O | 101% (inactive) | 99.1 |
| Cc1cccc(Nc2cc(C)nc(-n3nc(C)cc3C)n2)c1 | -0.22% (active) | -0.24 |

| SMILES | relative growth | relative growth (measured here: growth at 30 °C) [%] |
| --- | --- | --- |
| CC(C)(C)C(=O)OCC(=O)Nc1ccccc1 | 124% (inactive) | 92.1 |
| CCn1c(CSc2nc3ccccc3s2)nnc1SC(C)C(=O)Nc1ccc(N(C)C)cc1 (stereo not given) | 116% (inactive) | 97.9 |
| COc1cccc(OCCCN2CCNCC2)c1 | 107% (inactive) | 91 |
| CC(C)(C)c1cc(Cl)c(O)c(NC(=O)c2cncc(Br)c2)c1 | 112% (inactive) | 87.7 |
| N#Cc1ccc(OCC(=O)N=Nc2[nH]c(N)c3ccccc23)cc1 | 104% (inactive) | 101 |
| CCC(CC)NCc1ccc(OC)c(C)c1OC | 74.7% (inactive) | 81.6 |
| Cc1ccc2nc(Nc3ccccc3)cc(C)c2c1 | 75.4% (inactive) | 74.3 |
| COc1ccc(C2=NC(C)(C)N(CC(=O)Nc3ccccc3)C2=O)cc1 | 115% (inactive) | 93.8 |
| CC(=O)Oc1ccc2occ(C(=O)c3cc4ccccc4o3)c2c1 | 89.3% (inactive) | 86.2 |
| O=C(N/C=C/c1ccsc1)Nc1cc(C(F)(F)F)cc(C(F)(F)F)c1 | -2.07% (active) | -0.58 |
| O=S(=O)(NC1CCCC1)c1ccc(S(=O)(=O)N2CCN(c3ncccn3)CC2)cc1 | 100% (inactive) | 79.4 |
| CCOC(=O)OC(C)OC(=O)C1N2C(=O)C(NC(=O)[C@H](N)c3ccccc3)C2SC1(C)C (stereo not given in full) | -1.14% (active) | -0.8 |
| CCOC(=O)c1oc2ccccc2c1N=Cc1c(O)n(CC)c(=S)n(CC)c1=O | 99% (inactive) | 93.3 |
| O=C(Nc1cccc(-c2nc3ccccc3o2)c1)c1cccc(OCc2ccccc2)c1 | 124% (inactive) | 93.3 |
| Cc1ccc(-n2c(C)ccc2C)cc1 | 97.4% (inactive) | 101 |
| CCCOc1c(Br)cc(C(=O)O)cc1OC | 90.2% (inactive) | 101 |
| O=C(Cn1cc(C(F)(F)F)cc(Cl)c1=O)Nc1ncccn1 | 94.1% (inactive) | 94.7 |
| CCc1ccc(NC(=O)Nc2ccccc2)cc1 | 93.4% (inactive) | 96.9 |
| CN1CCC(N(C)C(=O)Nc2c[nH]c3ccccc23)CC1 | 3.18% (active) | 6.3 |
| COc1cc(C2C(C(=O)Nc3ccccn3)=C(C)NC3=C2C(=O)CCC3)cc(OC)c1OC (stereo not given) | 98.5% (inactive) | 93.4 |
| CN(C)C(=O)c1csc(C2COc3ccccc3O2)n1 (stereo not given) | 93.5% (inactive) | 87.9 |
| Cc1cc2oc(=O)cc(Cn3nnc(-c4ccc(F)cc4)n3)c2cc1C | 84.4% (inactive) | 95.6 |

| SMILES | relative growth | relative growth (measured here: growth at 30 °C) [%] |
| --- | --- | --- |
| CCN1CCCC1CNC(=O)c1nnc(Cc2ccccc2OC)o1 (stereo not given) | 79.5% (inactive) | 88.3 |
| CC1CCCCN1S(=O)(=O)CCNC(=O)c1ccccc1 (stereo not given) | 85.7% (inactive) | 88.4 |
| O=C(COc1ccccc1)NC(C(=O)O)C12CC3CC(CC(C3)C1)C2 (stereo not given) | 112% (inactive) | 83.1 |
| CC(C)Oc1ccc(NC(=O)c2cc3ccccc3o2)cc1 | 87.3% (inactive) | 89.7 |
| CC(C)C(C(=O)O)n1c(=S)[nH]c2ccccc2c1=O (stereo not given) | 77.7% (inactive) | 94.8 |
| CSc1ccc(Cl)c(C(=O)OCC(=O)N2CCC(C)CC2)c1 | 102% (inactive) | 82 |
| Cc1cc(C)cc(NS(=O)(=O)c2ccc3c(c2)CC(=O)N3)c1 | 96.8% (inactive) | 77 |
| Cc1oc2c(c1C(=O)NC(C)c1ccccc1)C(=O)c1ccccc1C2=O (stereo not given) | 9.3% (active) | 14 |
| CCC(C)NC(=O)Cn1nc(-c2ccccc2)c2cc(Cl)ccc21 (stereo not given) | 105% (inactive) | 86.8 |
| CC(=O)N1CC(C(=O)Nc2cccc(-c3nnc4n3CCCCC4)c2)Oc2ccccc21 (stereo not given) | 78.4% (inactive) | 92.9 |
| COC(=O)c1ccc2c(c1)NC(=O)C(C)N2 (stereo not given) | 95.5% (inactive) | 65.5 |
| CCC(CC)C(=O)N(c1ccc(OC)cc1OC)C1C=CS(=O)(=O)C1 (stereo not given) | 99.8% (inactive) | 90.8 |
| CC(C)Oc1ccc(C(=O)Nc2ccnn2C2CCCCC2)cc1 | 105% (inactive) | 98.1 |
| CSc1n[nH]c(-c2ccco2)n1 | 101% (inactive) | 107 |
| C=CCNC(=O)c1ccc(S(=O)(=O)N(CC)c2ccccc2)cc1 | 99.8% (inactive) | 91 |
| CC(C)(C)c1ccc(S(=O)(=O)N2CCN(C(=O)c3cc(-c4ccc(Br)cc4)n[nH]3)CC2)cc1 | 99.3% (inactive) | 102 |
| COCCNC(=O)c1cc(-c2cccc(Cl)c2)on1 | 92.5% (inactive) | 110 |
| CCOC(=O)N1CCN(CC(=O)NCCc2ccc(Cl)cc2Cl)CC1 | 90.9% (inactive) | 81.3 |
| Cc1ccc(Nc2c(-c3ccc(C)s3)nc3ccccn23)cc1 | 107% (inactive) | 89.8 |
| CCOC(=O)c1cnc2c(F)cc(F)cc2c1N1CCOCC1 | 118% (inactive) | 104 |
| CCOC(=O)c1c(C)csc1NC(=O)CC(=O)C(F)(F)F | 2.75% (active) | 4.35 |
| O=C(Nc1ccc(Cl)c(Cl)c1)Nc1ccnn1C1CCCCC1 | -0.5% (active) | -0.69 |

| SMILES | relative growth | relative growth (measured here: growth at 30 °C) [%] |
| --- | --- | --- |
| COc1ccccc1CNC(=O)CNC1CCCCC1 | 96.2% (inactive) | 90 |
| COCC(C)NC(=O)Nc1c[nH]c2ccccc12 (stereo not given) | 78.5% (inactive) | 50.9 |
| Cn1c(NC(=O)c2ccccc2)nc2ccccc21 | 9.06% (active) | 0.29 |
| c1snnc1C12CC3CC(CC(C3)C1)C2 | 103% (inactive) | 109 |
| COc1ccc(N=C2SCCCN2C(=O)C2CCCC2)cc1OC | 94.4% (inactive) | 86 |
| COC(=O)C(N)c1ccccc1 (stereo not given) | 68.2% (inactive) | 90.3 |
| Nc1nc(/C(=C/CC(=O)O)C(=O)N[C@@H]2C(=O)N3C(C(=O)O)=CCS[C@H]23)cs1 | -0.72% (active) | -0.64 |
| CSCCC(=O)Nc1nc2ccccc2[nH]1 | 113% (inactive) | 87.5 |
| CSCc1nnc(NC(=O)c2ccc(S(=O)(=O)N3CCCCC3C)cc2)o1 (stereo not given) | 0.19% (active) | -0.08 |
| c1ccc(NC2CCCCC2)cc1 | 104% (inactive) | 103 |
| COCCNc1ncnc2c1sc1nc(N3CCOCC3)c3c(c12)CCC3 | 111% (inactive) | 88.7 |
| Cc1cccc(C)c1Nc1c(-c2ccccc2O)nc2ncccn12 | 99.7% (inactive) | 86.4 |
| Cn1c(NCc2ccccc2)nc2ccccc21 | 105% (inactive) | 64.6 |
| CCCCCc1c(C)nc(-c2ccccn2)[nH]c1=O | 1.74% (active) | 1.83 |
| CC1CC(C)CN(C(=O)C(C)n2sc3ccccc3c2=O)C1 (stereo not given) | 120% (inactive) | 95.8 |
| Cc1onc(-c2ccccc2)c1C(=O)Nc1cccc(C(F)(F)F)c1 | 113% (inactive) | 87.3 |
| O=C(Nc1nnc(C2CC2)s1)c1cc(Cl)sc1Cl | 77.4% (inactive) | 68.7 |
| CC(C)NC(=O)CSc1ccccc1C(=O)Nc1ccc(-n2cnnn2)cc1 | 102% (inactive) | 89.2 |
| COC(=O)CN1C(=O)CSc2ccc(S(=O)(=O)Nc3cc(C)ccc3C)cc21 | 112% (inactive) | 94 |
